# Assay results as given in PubChem BioAssay (NCATS).
# Records with an inconclusive call do not appear. A call without a number means that no potency is given here. Unmarked numbers belong to inactive results. Activity calls are given as the source filed them. Calls come from the whole dose curve; as a rule, active = well fitted curve in the direction sought with a large enough effect; inconclusive = small, poorly fitted or top-dose-only effect, or another doubt; inactive = no such curve, though single readings can be large; an effect the other way counts as inactive or inconclusive.
# Assays:
# [1] = test system: Zika virus NS2B-NS3 protease; assay: Primary screen GU AMC qHTS for Zika virus inhibitors (AID 1347154); note: nearly all actives have a fitted effect of over 70% in size
# Procedure, shortened: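 Unlinked Zika NS2B hydrophilic domain–NS3 protease complex at 25 nM in 10 mM Tris-HCl pH 8.0, 0.01% Tween 20, with an AMC peptide substrate. Fluorescence change (340/450 nm) over 15 min at room temperature, normalized to controls, fitted to 4-parameter Hill.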
# [2] = target: Lysine-specific demethylase 5B (Homo sapiens) (UniProt Q9UGL1); assay: Optimization screen for KDM5B Histone Demethylases FDH coupled qHTS against the LOPAC library (AID 1347166); details: KDM5B demethylation, FDH-coupled NADH fluorescence (FDH is formaldehyde dehydrogenase); at 57.5 µM (top of the series)
# Procedure, shortened: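 KDM5BDeltaAP (200nM final) in 50mM HEPES pH 7.5, 0.01% Tween-20 was preincubated with compound for 10 min at room temperature. A substrate mix of 12.5uM H3K4Me3, 25uM a-ketoglutarate, ascorbate, Fe2+, NAD+ and formaldehyde dehydrogenase was then added. NADH fluorescence (340/450 nm) was read initially and after 30 min.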
# [3] = Confirmatory screen NINDS Rhodamine qHTS for Zika virus inhibitors (AID 1347161); note: potency is the fitted concentration of half-maximal effect; nearly all actives have a fitted effect of over 60% in size
# Procedure, shortened: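 qHTS dose-response: 25 nM linked protease, pH 8.0 Tris/Tween buffer, cpd titration, 15 min RT preinc, 1.5 microM Rhod110 peptide, 15 min reaction (~15% conversion), Ex480/Em540; 4-parameter Hill fit.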
# [4] = test system: Zika virus NS2B-NS3 protease (linked); assay: 384 well plate NINDS AMC confirmatory qHTS for Zika virus inhibitors (AID 1347163); note: nearly all actives have a fitted effect of over 50% in size; note: potency is the fitted concentration of half-maximal effect
# Procedure, shortened: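 Enzyme (5, 30 or 60 nM final) first met test compounds for ~15 min. The AMC-tagged peptide Ac-VKTGKR-AMC followed at 30 microM. Fluorescence was then recorded at 25 min and scaled against no-enzyme and no-inhibitor wells.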
# [5] = test system: Zika virus NS2B-NS3 protease (linked construct); assay: 384 well plate NINDS Rhodamine confirmatory qHTS for Zika virus inhibitors (AID 1347164);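 note: fluorescence from protease cleavage of Ac-LKRR-rhodamine 110 substrate; potency is the fitted concentration of half-maximal effect; nearly all actives have a fitted effect of over 65% in size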
# Procedure, shortened: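 Linked protease at a final 5 nM, 30 nM or 60 nM was preincubated ~15 min with compounds, then given 10 microM Ac-LKRR-Rhodamine 110. Fluorescence (ex 485/em 538 nm) after 25 min in the dark at room temperature.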
# [6] = Vero cells viability qHTS for Zika virus inhibitors (AID 1347167)
# Procedure, shortened: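 qHTS titration; 24-48 h compound exposure, 37 degrees C/5% CO2; DMEM, 4% FBS; CellTiter Glo ATP luminescence.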
# Lysine-specific demethylase 5B (Homo sapiens), sequence (Q9UGL1 whole entry, looked up): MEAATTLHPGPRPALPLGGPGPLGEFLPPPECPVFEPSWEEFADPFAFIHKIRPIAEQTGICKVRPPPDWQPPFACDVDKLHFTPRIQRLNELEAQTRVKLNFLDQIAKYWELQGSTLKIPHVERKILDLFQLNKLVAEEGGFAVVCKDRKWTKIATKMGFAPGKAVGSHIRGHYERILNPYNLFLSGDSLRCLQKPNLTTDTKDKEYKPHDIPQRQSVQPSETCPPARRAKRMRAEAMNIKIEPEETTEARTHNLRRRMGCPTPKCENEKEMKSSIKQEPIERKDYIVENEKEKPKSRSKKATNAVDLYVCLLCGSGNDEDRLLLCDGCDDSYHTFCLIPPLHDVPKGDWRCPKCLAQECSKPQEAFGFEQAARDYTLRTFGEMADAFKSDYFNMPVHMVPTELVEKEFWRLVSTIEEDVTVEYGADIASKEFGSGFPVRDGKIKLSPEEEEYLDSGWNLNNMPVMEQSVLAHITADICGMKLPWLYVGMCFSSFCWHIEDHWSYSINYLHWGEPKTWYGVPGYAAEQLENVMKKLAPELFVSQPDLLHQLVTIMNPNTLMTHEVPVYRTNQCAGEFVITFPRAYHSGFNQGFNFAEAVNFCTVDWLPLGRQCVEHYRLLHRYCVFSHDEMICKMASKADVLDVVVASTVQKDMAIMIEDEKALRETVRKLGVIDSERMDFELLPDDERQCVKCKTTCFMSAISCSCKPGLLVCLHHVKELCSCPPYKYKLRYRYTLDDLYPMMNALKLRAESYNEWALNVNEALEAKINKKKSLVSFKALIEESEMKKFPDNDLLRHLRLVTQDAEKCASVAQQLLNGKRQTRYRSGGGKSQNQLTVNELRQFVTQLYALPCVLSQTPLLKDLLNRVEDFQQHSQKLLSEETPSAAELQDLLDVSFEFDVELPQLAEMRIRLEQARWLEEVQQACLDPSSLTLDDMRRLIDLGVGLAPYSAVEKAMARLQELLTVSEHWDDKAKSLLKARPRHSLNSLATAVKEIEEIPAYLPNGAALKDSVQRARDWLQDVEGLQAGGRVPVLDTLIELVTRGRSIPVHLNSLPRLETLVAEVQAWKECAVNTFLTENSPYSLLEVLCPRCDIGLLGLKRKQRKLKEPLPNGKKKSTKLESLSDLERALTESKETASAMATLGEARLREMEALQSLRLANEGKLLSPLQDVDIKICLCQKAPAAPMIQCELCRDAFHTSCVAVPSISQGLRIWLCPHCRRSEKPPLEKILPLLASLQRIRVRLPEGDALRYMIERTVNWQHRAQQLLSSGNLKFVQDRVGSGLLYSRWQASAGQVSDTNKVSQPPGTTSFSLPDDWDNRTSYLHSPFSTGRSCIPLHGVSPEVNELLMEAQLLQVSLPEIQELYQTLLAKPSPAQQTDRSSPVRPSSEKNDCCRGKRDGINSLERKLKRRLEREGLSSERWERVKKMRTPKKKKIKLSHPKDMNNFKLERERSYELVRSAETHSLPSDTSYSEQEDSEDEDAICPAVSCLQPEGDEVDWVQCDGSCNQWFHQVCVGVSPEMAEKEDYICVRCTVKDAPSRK
structure (smiles),measurement,setting,value
O=C1Cc2c([nH]c3ccc(Br)cc23)-c2ccccc2N1,Potency,[1],inactive
COc1ccc(NC(=O)c2ccc(-c3ccc(-c4noc(C)n4)cc3C)cc2)cc1N1CCN(C)CC1,Potency,[1],inactive
same,"activity, negative = inhibition",[2],-1.51%
NCCS(=O)O,Potency,[1],inactive
COC(=O)[C@H](NC(=O)c1cc(-c2ccccc2)nc2ccccc12)c1ccccc1,Potency,[1],inactive
Cn1c(=O)c2[nH]c(C3CCCC3)nc2n(C)c1=O,Potency,[1],inactive
O=c1[nH]c2ccccc2c2ccccc12,Potency,[1],inactive
S=C(S)N1CCCC1,Potency,[1],inactive
N#Cc1cc2nc(O)c(O)nc2cc1[N+](=O)[O-],Potency,[1],inactive
same,"activity, negative = inhibition",[2],-14.6%
Oc1cc2c(cc1O)C(c1ccccc1)CNCC2 (stereo not drawn),Potency,[1],inactive
O=C(O)c1ccccc1Nc1cccc(OCc2ccc3ccccc3n2)c1,Potency,[1],inactive
same,Potency,[3],3.49 µM (active)
same,Potency,[4],158 µM (active)
same,Potency,[5],63.1 µM (active)
same,"activity, negative = inhibition",[2],-2.34%
same,Potency,[6],inactive
Nc1nc2ccc(Cl)cc2c2nc(-c3ccco3)nn12,Potency,[1],inactive
same,Potency,[4],inactive
same,Potency,[6],inactive
CNCCNS(=O)(=O)c1cccc2cnccc12,Potency,[1],inactive
Nc1nc2c(cnn2CCc2ccccc2)c2nc(-c3ccco3)nn12,Potency,[1],inactive
COCc1nc2c([nH]1)c(=O)n(C)c(=O)n2CC(C)C,Potency,[1],inactive
CN1CCN(c2nc3cc(C(F)(F)F)ccc3n3cccc23)CC1,Potency,[1],inactive
CCN(CC)CCCCCCCCOC(=O)c1cc(OC)c(OC)c(OC)c1,Potency,[1],inactive
O=S(=O)(c1cccc2c(Cl)cccc12)N1CCCNCC1,Potency,[1],inactive
same,"activity, negative = inhibition",[2],1.08%
CC[C@H](NC(=O)c1c(C)c(-c2ccccc2)nc2ccccc12)c1ccccc1,Potency,[1],inactive
